Results: PubChem BioAssay (NCATS)
Inconclusive results are not listed. Active and inactive are the calls of the source. Unless noted, calls follow the shape of the full dose curve.

Columns and labels:
[1] = Cell Viability - BJ (AID 421); details: BJ fibroblast viability, qHTS;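 also: potency is read from the fitted curve at half-maximal effect; cells exposed to compound for 40 hours at 37 °C before readout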
Outline: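 Luminescent ATP signal (CellTiter-Glo, 20 min at room temperature) served as the read-out of viable BJ cells after 40 hours of compound treatment. Responses were scaled between DMSO and 100 uM tamoxifen, and AC50 values were obtained by Hill modeling.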

[2] = Cell Viability - Jurkat (AID 426;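 active = dose-dependent loss of cell ATP signal giving a full or clear fitted curve, ranked by lower potency value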;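 also: potency is read from the fitted curve at half-maximal effect; cells exposed to compound for 40 hours at 37 °C before ATP read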); details: qHTS
Outline: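 Cytotoxicity was scored as loss of cellular ATP, measured by luciferase-based luminescence, in Jurkat clone E6-1 cells after 40 h compound treatment; tamoxifen and doxorubicin served as positive controls.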

[3] = Cell Viability - Hek293 (AID 427;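 active = compounds whose dose-response curve shows a full or clear partial loss of cell viability, called from curve shape rather than a numeric limit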;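 also: potency is read from the fitted curve at half-maximal effect; cells exposed to compound for 40 hours at 37 °C before reading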); details: qHTS
Outline: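 Luminescent ATP read-out (CellTiter-Glo, 20 min RT) after 40 hr compound exposure at 37 °C in complete medium. Signal normalized to DMSO (basal) and 100 uM tamoxifen (100% inhibition); concentration-response fitted with the standard Hill equation to give AC50.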

[4] = Cell Viability - HepG2 (AID 433); details: qHTS;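 also: potency is read from the fitted curve at half-maximal effect; potency for ATP loss meaning cytotoxicity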
Outline: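 Read-out is luciferase-based quantitation of cellular ATP as a measure of viable HepG2 cells after 40 h treatment at 37 °C. Signal decrease is scaled between DMSO-only and 100 uM tamoxifen controls, with AC50 fitted by the Hill equation.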

[5] = Cell Viability - MRC5 (AID 434); details: MRC5 lung fibroblast viability, qHTS;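 also: potency is read from the fitted curve at half-maximal effect; cells exposed to compound for 40 hours at 37 °C; potency reflects cytotoxicity seen as loss of intracellular ATP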
Outline: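 AC50 values come from Hill-equation fits of intracellular ATP loss, measured by CellTiter-Glo luminescence. Normal lung fibroblasts (MRC5) had 40 hr compound treatment at 37 C, normalized between DMSO and 100 uM tamoxifen.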

[6] = Cell Viability - SK-N-SH (AID 435); details: SK-N-SH neuroblastoma cell viability qHTS;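 also: potency is read from the fitted curve at half-maximal effect; compound exposure lasted 40 h at 37 °C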
Outline: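 Luminescent ATP signal served as the viability read-out after 40 hours of compound treatment of human neuroblastoma SK-N-SH cells. Concentration-response data, scaled between DMSO and 100 uM tamoxifen, gave AC50 values by standard Hill modeling.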

[7] = biological target: Mitogen-activated protein kinase 10 (Mus musculus) (UniProt Q61831); experiment: JNK3 AlphaScreen Assay (AID 530; active = well fitted curve in either direction with a large enough effect, not every such curve was filed as active;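 also: kinase came from lysate of stimulated human HepG2 cells; signal reports phosphorylation of biotinylated GST-cJun 1-79 at Ser73 with 10 µM ATP; % is scaled to controls: 0 for no effect and ±100 for the full control effect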); details: JNK3 lysate, c-Jun phosphorylation; series mostly up to 57.1 µM
Outline: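 Kinase buffer: 20 mM Tris-HCl pH 7.6, 10 mM MgCl2, 1 mM DTT, 0.1 mM Na3VO4, 0.01% Tween-20; ATP 10 uM. Substrate biotin-GST-cJun(1-79), enzyme from activated HepG2 lysates. Detection by Ser73 phospho-antibody AlphaScreen.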

[8] = Cell Viability - N2a (AID 540; active = well fitted curve in the direction sought with a large enough effect; an effect the other way counts as inactive or inconclusive;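 also: cells exposed to compound for 40 h at 37 °C; plate controls were DMSO alone for no effect and tamoxifen control for full effect; nearly all actives have a fitted effect of over 45% in size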); details: N2a mouse neuroblastoma cell viability; activity change, negative = cytotoxicity: at 92.2 µM (top of the series)
Outline: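 In this qHTS cytotoxicity screen, ATP-dependent luciferase luminescence reports viable N2a cells after a 40 hr compound exposure in complete culture medium. Potencies are AC50 values from standard Hill equation fits.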

[9] = Cell Viability - NIH 3T3 (AID 541; active = well fitted curve in the direction sought with a large enough effect; an effect the other way counts as inactive or inconclusive;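 also: plate controls were DMSO alone for no effect and tamoxifen positive control for full effect; nearly all actives have a fitted effect of over 25% in size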); details: NIH 3T3 cell viability, qHTS; activity change, negative = cytotoxicity: at 92.2 µM (top of the series)
Outline: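 In this cytotoxicity screen, acute toxicity is scored as an ATP drop measured by CellTiter-Glo in NIH 3T3 fibroblasts following a 40 hr, 37 °C incubation with compound.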

[10] = Cell Viability - HUV-EC-C (AID 542; active = well fitted curve in the direction sought with a large enough effect; an effect the other way counts as inactive or inconclusive; also: % is scaled to controls: 0 for no effect and ±100 for the full control effect; nearly all actives have a fitted effect of over 35% in size); details: HUV-EC-C endothelial cell viability, qHTS; series mostly up to 92.2 µM
Outline: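 Concentration-dependent ATP loss in HUV-EC-C cells is the measure. Exposure lasts 40 hr at 37 °C; luminescence follows CellTiter-Glo addition, and Hill fits give AC50.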

c1ccc(Nc2ccccc2)cc1
inactive: Potency [1] > 92 µM | Potency [2] > 92 µM | Potency [3] > 92 µM | Potency [4] > 92 µM | Potency [5] > 92 µM | Potency [6] > 92 µM | outcome [7] | activity change, negative = cytotoxicity [8] -5.87% | Potency [9] | Potency [10]

Cc1ccc(N(C)C)cc1
inactive: Potency [1] > 92 µM | Potency [2] > 92 µM | Potency [3] > 92 µM | Potency [4] > 92 µM | Potency [5] > 92 µM | Potency [6] > 92 µM | outcome [7] | activity change, negative = cytotoxicity [8] -13.1% | Potency [9] | Potency [10]

Oc1cccc(Nc2ccccc2)c1
inactive: Potency [1] > 92 µM | Potency [2] > 92 µM | Potency [3] > 92 µM | Potency [4] > 92 µM | Potency [5] > 92 µM | Potency [6] > 92 µM | outcome [7] | activity change, negative = cytotoxicity [8] -16.5% | Potency [9] | Potency [10]

Cc1c(N)cccc1N
inactive: Potency [1] > 92 µM | Potency [2] > 92 µM | Potency [3] > 92 µM | Potency [4] > 92 µM | Potency [5] > 92 µM | Potency [6] > 92 µM | outcome [7] | activity change, negative = cytotoxicity [8] -3.84% | Potency [9] | Potency [10]

CC(C)CO
inactive: Potency [1] > 92 µM | Potency [2] > 92 µM | Potency [3] > 92 µM | Potency [4] > 92 µM | Potency [5] > 92 µM | Potency [6] > 92 µM | outcome [7] | activity change, negative = cytotoxicity [8] 3.29% | Potency [9] | Potency [10]

CC(=O)Nc1ccc(C)cc1
inactive: Potency [1] > 92 µM | Potency [2] > 92 µM | Potency [3] > 92 µM | Potency [4] > 92 µM | Potency [5] > 92 µM | Potency [6] > 92 µM | outcome [7] | activity change, negative = cytotoxicity [8] -10.4% | Potency [9] | Potency [10]

N#CCc1ccccc1[N+](=O)[O-]
inactive: Potency [1] > 92 µM | Potency [2] > 92 µM | Potency [3] > 92 µM | Potency [4] > 92 µM | Potency [5] > 92 µM | Potency [6] > 92 µM | outcome [7] | activity change, negative = cytotoxicity [8] -1.71% | Potency [9] | Potency [10]

O=C(O)CNC(=O)c1ccc(CO)o1
inactive: Potency [1] > 92 µM | Potency [2] > 92 µM | Potency [3] > 92 µM | Potency [4] > 92 µM | Potency [5] > 92 µM | Potency [6] > 92 µM | outcome [7] | activity change, negative = cytotoxicity [8] -13.4% | Potency [9] | Potency [10]

NC(N)=S
inactive: Potency [1] > 92 µM | Potency [2] > 92 µM | Potency [3] > 92 µM | Potency [4] > 92 µM | Potency [5] > 92 µM | Potency [6] > 92 µM | outcome [7] | activity change, negative = cytotoxicity [8] 7.78% | Potency [9] | Potency [10]

C=C(C)C(=O)OC
inactive: Potency [1] > 92 µM | Potency [2] > 92 µM | Potency [3] > 92 µM | Potency [4] > 92 µM | Potency [5] > 92 µM | Potency [6] > 92 µM | outcome [7] | activity change, negative = cytotoxicity [8] 2.46% | Potency [9] | Potency [10]

Cc1ccc2oc(=O)ccc2c1
inactive: Potency [1] > 92 µM | Potency [2] > 92 µM | Potency [3] > 92 µM | Potency [4] > 92 µM | Potency [5] > 92 µM | Potency [6] > 92 µM | outcome [7] | activity change, negative = cytotoxicity [8] -1.53% | Potency [9] | Potency [10]

[O-]/[N+](=N\O)c1ccccc1
inactive: Potency [1] > 92 µM | Potency [2] > 92 µM | Potency [3] > 92 µM | Potency [4] > 92 µM | Potency [5] > 92 µM | Potency [6] > 92 µM | outcome [7] | activity change, negative = cytotoxicity [8] 0.0649% | Potency [9] | Potency [10]

C=CC(=O)OCCCC
inactive: Potency [1] > 92 µM | Potency [2] > 92 µM | Potency [3] > 92 µM | Potency [4] > 92 µM | Potency [5] > 92 µM | Potency [6] > 92 µM | outcome [7] | activity change, negative = cytotoxicity [8] 10.3% | Potency [9] | Potency [10]
